Screens: PubChem, Johns Hopkins Ion Channel Center
KCNQ2 enhance: KCNQ2 (rat) channel potentiation; CHO-K1 KCNQ2, FluxOR thallium flux fluorescence; stronger effect = higher value; O88943; 310,000 compounds, 0.54% hits; B-score at 10 µM;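 active means fluorescence ratio B-score at least 3 SD of library B-scores, with initial fluorescence B-score within 3 of them, cut at about 5.3 in these data; same plate scores as AID 2156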;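 further: B-score of peak minus minimum over baseline fluorescence ratio after K+ and Tl+ stimulus; positive B-score means potentiation of KCNQ2 with more thallium influx and brighter signal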
Target sequence (O88943 whole entry, looked up): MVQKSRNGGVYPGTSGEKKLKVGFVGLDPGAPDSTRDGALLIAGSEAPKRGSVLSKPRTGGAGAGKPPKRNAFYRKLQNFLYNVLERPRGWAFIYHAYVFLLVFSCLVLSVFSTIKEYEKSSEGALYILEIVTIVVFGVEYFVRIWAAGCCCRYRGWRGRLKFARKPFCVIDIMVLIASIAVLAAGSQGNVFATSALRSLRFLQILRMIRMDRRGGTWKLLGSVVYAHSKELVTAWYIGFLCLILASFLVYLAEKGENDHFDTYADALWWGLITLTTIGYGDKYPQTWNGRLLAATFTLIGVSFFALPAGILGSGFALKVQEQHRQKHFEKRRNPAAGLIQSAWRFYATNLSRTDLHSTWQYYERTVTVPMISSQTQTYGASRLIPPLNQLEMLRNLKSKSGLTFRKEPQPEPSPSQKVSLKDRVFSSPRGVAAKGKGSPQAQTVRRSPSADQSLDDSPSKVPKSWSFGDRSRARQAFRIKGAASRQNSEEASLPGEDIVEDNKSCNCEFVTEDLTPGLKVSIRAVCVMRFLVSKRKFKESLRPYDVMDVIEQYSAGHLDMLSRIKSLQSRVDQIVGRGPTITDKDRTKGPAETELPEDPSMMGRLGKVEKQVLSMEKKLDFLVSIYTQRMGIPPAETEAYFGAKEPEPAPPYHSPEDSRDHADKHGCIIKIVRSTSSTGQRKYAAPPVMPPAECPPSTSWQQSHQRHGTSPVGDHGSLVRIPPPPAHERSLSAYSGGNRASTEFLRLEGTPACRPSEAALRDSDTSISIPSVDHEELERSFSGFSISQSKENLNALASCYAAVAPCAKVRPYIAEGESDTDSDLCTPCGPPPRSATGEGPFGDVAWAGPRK
KCNQ2 inh: inhibitors of rat KCNQ2 potassium channel; AID 2156; CHO-K1 KCNQ2, FluxOR thallium flux, 20 min; stronger effect = lower value; 310,000 compounds, 1.1% hits; B-score at 10 µM;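 active means fluorescence ratio B-score at most minus 3 library SDs, with starting brightness B-score within 2 library SDs, cut at about -5.5 in these data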
Hits are given with their value; i = inactive; nt = not tested or not shown. In the library only some 1.6% were active in any assay of this set; here they are far more common.

SMILES	KCNQ2 enhance	KCNQ2 inh
COc1ccccc1C(CC(=O)Nc1ccc(Cl)cc1)c1ccc(OC(C)C)cc1 (centres undefined)	nt	i
CCC1=NN(C(=O)c2ccccc2Br)C(O)(c2ccc(Br)cc2)C1 (centres undefined)	13.7	i
N#Cc1ccc(CSc2nnc(-c3ccccc3)n2Cc2ccco2)cc1	nt	i
OC(c1ccccc1)(c1ccc(F)cc1)C(c1ccccc1)N1CCOCC1 (centres undefined)	i	-5.7
O=C(c1cnn2c(C(F)(F)F)cc(-c3ccc(F)cc3)nc12)N1CCc2ccccc2C1	i	-6.27
CC(O)CNc1nc2sc3c(c2c(=O)n1Cc1ccco1)CCCCC3 (centres undefined)	i	i
O=S(=O)(NC1c2cccc3cccc(c23)C1Sc1ncccn1)c1ccccc1 (centres undefined)	i	-6.41
CC(C)N(C(=O)CSc1nc2ccccc2n1Cc1ccc(F)cc1)C(C)C	i	-7.86
COc1cccc(CNC(=O)[C@@H](C)N2C(=O)N3CCc4c([nH]c5ccc(OC)cc45)C3(C)C2=O)c1 (some centres undefined)	nt	i
O=C(CSc1nnc(COc2ccc(Cl)cc2)o1)N1c2ccccc2CCc2ccccc21	i	-9.4
Cc1ccc(N2CC(C(=O)OCc3nnc(-c4ccccc4)o3)CC2=O)cc1 (centres undefined)	i	i
O=C(NCc1ccco1)C(=O)NCC(c1ccco1)N1CCOCC1 (centres undefined)	i	i
COc1ccc(-n2cc(-c3ccccc3)c3c(NN4CCOCC4)ncnc32)cc1	i	-5.61
COc1cc(CNCCN2CCOCC2)ccc1OCc1ccc(Cl)cc1	i	i
CN1CCC(=NNC(=O)CN(c2ccc([N+](=O)[O-])cc2)S(=O)(=O)c2ccccc2)CC1	nt	i
COC(=O)c1ccc(COc2c(F)c(F)cc(F)c2F)o1	nt	i
CCCn1c(=O)c(C(=O)NCc2cccnc2)c(O)c2ccccc21	nt	i
COc1cc(NC(=O)c2ccccc2)c(OC)cc1Cl	nt	i
CCCn1nc(NC(C)=O)c2cc3cccc(C)c3nc21	i	i
Cc1ccc2oc(C(=O)N(C)Cc3ccc(C)o3)c(C)c2c1	i	-7.9
C/C(Cl)=C\Cn1c(O)c(N=NC(N)=S)c2cc(Br)ccc21	9.2	i
COc1ccc([N+](=O)[O-])cc1NC(=O)COC(=O)c1ccccn1	i	i
O=C(/C=C/c1ccco1)NC(=S)Nc1ccccc1N1CCCC1	nt	i
Cc1ccc(C)c(OCC(=O)N/N=C/c2c(C)nn(-c3ccccc3)c2Cl)c1	i	-7.4
Cc1ccc(C(=O)NC(=S)N(C)Cc2ccccc2)cc1	i	i
SMILES	KCNQ2 enhance	KCNQ2 inh
COc1cccc(C(=O)NNS(=O)(=O)c2ccc(C)cc2)c1	nt	i
CN(C)CCOc1ccccc1Cc1ccccc1	i	i
CC(C)N(Cc1ccccc1)C(=O)CCc1ccccc1	nt	i
CN(C)c1nc(N/N=C/c2c[nH]c3ccccc23)nc(N2CCOCC2)n1	i	i
CC(=O)c1ccc(S(=O)(=O)NCCC(=O)OCC(=O)N2CCCC2=O)cc1	nt	i
Cc1ccc(C)c(S(=O)(=O)N2CCN(C(=O)C3CCN(C(=O)c4ccc(F)cc4)CC3)CC2)c1	nt	i
Nc1c2c(nc3ccc(Br)cc13)N(C1CCCCC1)CC2	i	-5.8
CCCc1nn2c(=O)cc(CSCC(=O)Nc3cccc(OC)c3)nc2s1	i	i
CC(C)(C#CCN1CCCCC1)OCCOC(c1ccccc1)c1ccccc1	i	-6.1
COCCN(C(=S)Nc1cc(C)cc(C)c1)C(C)c1cccs1 (centres undefined)	8	i
CCC(O)c1nc2ccccc2n1CCc1ccccc1 (centres undefined)	nt	i
Cc1cc(C(=O)OCC(=O)Nc2ccccc2)c(C)o1	i	i
COc1cccc(CNc2ccc(S(N)(=O)=O)cc2)c1OCc1ccccc1F	9.3	i
Cc1ccc(S(=O)(=O)NCc2ccc3[nH]c(C)cc3c2)cc1	nt	i
CN(CC1CCOCC1)C(=O)CC1C(=O)NCCN1CC(c1ccccc1)c1ccccc1 (centres undefined)	i	-5.9
CCOc1ncccc1C(=O)OCC(=O)N(CC(C)C)C1CCS(=O)(=O)C1 (centres undefined)	i	i
O=C(c1cc([N+](=O)[O-])ccc1Cl)N1CCN(c2ccc([N+](=O)[O-])cc2)CC1	i	-6.9
CC1=C(C(=O)Nc2cccc(C(=O)NC3CCCCC3C)c2)SCCO1 (centres undefined)	i	i
COc1ccc(CNC(=O)C2CCCN(c3ncnc4c3nc3n4CCCCC3)C2)cc1 (centres undefined)	i	i
Fc1ccccc1Cc1noc(CN2CCN(c3ccc(Cl)cn3)CC2)n1	i	-5.6
COC(=O)c1cc(F)c(-n2cncn2)c(F)c1	i	i
Cc1ccc(Cl)c(OCC(=O)Nc2cc(S(=O)(=O)N3CCOCC3)ccc2N2CCCC2)c1	nt	i
O=C(NNC1=NC2(CCCC2)Cc2ccccc21)c1ccncc1	nt	i
O=C(CC(NC(=O)c1ccccc1Cl)c1ccccc1)NCCc1ccc(Cl)cc1 (centres undefined)	nt	i
Cc1c(C(N)=O)c(-c2ccccc2)nn1-c1ccccc1	i	i
SMILES	KCNQ2 enhance	KCNQ2 inh
O=C(/C=C/c1cccnc1)c1ccccc1O	i	-5.9
CC(=O)N(CCC(Cc1ccccc1)c1ccc2c(c1)OCO2)Cc1ccc(Cl)cc1 (centres undefined)	i	-10
NNC(=S)NC1CCCCCCCCCCC1	i	-6.9
Cc1[nH]n(-c2ncc(-c3ccccc3)s2)c(=O)c1C(c1ccc(Cl)cc1)C(C#N)C#N (centres undefined)	i	-7.2
OCC1(CCc2ccccc2)CCCN(CCCC(F)(F)F)C1 (centres undefined)	nt	i
O=C(COC(=O)C1(c2ccccc2F)CCCC1)NCc1ccc2c(c1)OCO2	i	-7.08
Cc1c(C(c2ccc(F)cc2)c2c(C)n(C)n(-c3ccccc3)c2=O)c(=O)n(-c2ccccc2)n1C	nt	i
CCOC(=O)c1sc2nc(CC(=O)OC)nc(NCc3ccco3)c2c1C	i	i
CCOC(=O)/C=C/C(=O)OCC(=O)N1CCN(C(=O)c2ccco2)CC1	nt	i
COc1ccccc1NC(=O)COc1ccc2ccccc2c1	nt	i
O=C(NCc1ccccn1)C1CN(S(=O)(=O)c2ccccc2)CCN1S(=O)(=O)c1ccccc1 (centres undefined)	i	i
O=C(Nc1ccc(Cl)c(Cl)c1)Nc1ccccc1O	11	i
COC(=O)c1ccc(C(=O)OC)c(N)c1	i	-5.66
Cc1oc2ccc(O)c(CN(C)C)c2c1C(=O)c1ccccc1	nt	i
O=c1c2c(n3nnnc3n1Cc1ccccc1)-c1ccccc1CC21CCCC1	nt	i
O=C(c1cccc(Cl)c1)N1CCN(Cc2ccc3c(c2)OCO3)CC1	nt	i
COc1ccc(-c2cc(C(F)F)n3ncc(C(=O)N4CCc5ccccc5C4)c3n2)cc1	nt	i
O=C1Nc2ccc(Cl)cc2C(C#CC2CC2)(C(F)(F)F)O1 (centres undefined)	nt	i
Cc1ccc(CN2CCN(/N=C/c3cccn3C)CC2)c(C)c1	nt	i
Cc1ccc(C(c2nnnn2C2CCCCC2)N2CCc3ccccc32)cc1 (centres undefined)	i	-5.56
O=C1CCCCN1CCC(=O)N1CCCC(Nc2ccccc2)C1 (centres undefined)	i	i
CC(=O)Nc1ccc(NC(=O)c2ccco2)cc1	i	i
CCOC(=O)c1ccccc1NC(=O)C1CCN(c2ncnc3sc(C)c(C)c23)CC1	i	-5.97
